Assay outcomes from PubChem.
Sampled rows, rich in hits. Any-hit rate of the full collection: about 7.5%.
Vaccinia mCherry: inhibitors of vaccinia virus infection (mCherry reporter signal) | Vaccinia virus mCherry reporter infection, fluorescence | Potency, µM (top dose mostly 36.5 µM), most hits filed as inhibitors | 310,000 tested, 0.63% active | AID 720579; calls by dose curve; tested in A549 cells; also: nearly all actives have a fitted effect of over 35% in size
FMDV antiviral: antivirals against foot and mouth disease virus | Potency, µM (series often up to 57.9 µM), most hits filed as inhibitors | FMDV antiviral cell-based qHTS | 410,000 tested, 1.2% active; calls by dose curve; tested in HEK293T cells; also: read-out not given here; nearly all actives have a fitted effect of over 45% in size
FBPA Giardia inh: blocks Giardia fructose-bisphosphate aldolase activity; A8B2U2; purified Giardia FBPA; Potency, µM (doses to about 59.6 µM), usual class: inhibitors; 290,000 tested, 0.71% active; also: nearly all actives have a fitted effect of over 55% in size
Target sequence (A8B2U2 whole entry, looked up): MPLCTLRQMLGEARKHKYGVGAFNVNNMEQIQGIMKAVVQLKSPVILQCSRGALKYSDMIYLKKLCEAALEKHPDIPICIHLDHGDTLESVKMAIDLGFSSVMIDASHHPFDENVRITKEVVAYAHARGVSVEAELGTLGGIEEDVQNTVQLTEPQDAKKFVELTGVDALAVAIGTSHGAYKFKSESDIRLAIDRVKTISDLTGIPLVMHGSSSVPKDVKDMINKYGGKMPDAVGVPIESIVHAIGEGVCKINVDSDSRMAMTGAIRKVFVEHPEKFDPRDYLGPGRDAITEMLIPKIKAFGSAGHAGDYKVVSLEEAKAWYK
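40 nM FBPA preincubated 10 min at RT with compound (up to 57.5 uM final), then substrate plus GAPDH/TPI/NAD/arsenate coupling and diaphorase/resazurin added. Fluorescence read after 20 min at RT, 525/598 nm.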
HCMV inh: human cytomegalovirus inhibition | HFF cells, HCMV-luciferase reporter, 72 h; stronger effect = lower value | activity change, negative = inhibition, % at 57.5 µM | 410,000 tested, 4.5% active | AID 1259415; in the data active = activity change below about -60%; inconclusive = no clear call, values can overlap the other calls; inactive = above about -39%
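Cell-based, HFFs, 1000 cells/well, 16 h 37C; cpds in DMSO + HCMV-luc, MOI 1 PFU/cell; 72 h 37C; OneGlo luminescence after 5 min RT; norm. to buffer vs Salinomycin 10uM.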
VACV Venus inh: vaccinia inhibition (Venus reporter) | Vaccinia virus Venus reporter expression, fluorescence | Potency, µM (highest dose often 36.5 µM), hits mostly inhibitors | 330,000 tested, 0.46% active | AID 720580; calls by dose curve; tested in A549 cells; also: nearly all actives have a fitted effect of over 30% in size
HCV inhibitor: HCV inhibition; Huh7.5.1 HCVcc-Cre infection, luciferase reporter, 44 h; Potency, µM (doses to about 41.8 µM), usual class: inhibitors; 340,000 tested, 3.4% active; AID 651820
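Infectious HCV cell culture screen: compound-treated cells (1,000/well, pre-plated 4 h) are infected with HCVcc-Cre at roughly 0.5 moi and grown 44 h. Infection is quantified by luciferase signal after 15 min substrate incubation at room temperature.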
Numbers stand for hits; - = inactive; ? = inconclusive; . = no result given; ! = a repeat was not active; [ ] = another dose, or the depositor's remark. Unless noted, calls follow the shape of the dose curve; as a rule, active = well fitted curve in the direction sought with a large enough effect; inconclusive = small, poorly fitted or top-dose-only effect, or another doubt; inactive = no such curve, though single readings can be large; an effect the other way counts as inactive or inconclusive.

SMILES | Vaccinia mCherry | FMDV antiviral | FBPA Giardia inh | HCMV inh | VACV Venus inh | HCV inhibitor
CCN(CC)C(=O)Oc1ccc(Cl)c2cccnc12 | - | ? | - | - | - | -
COc1ccc2c(c1)c1ncn(Cc3ccco3)c(=O)c1n2C | ? | - | - | -81 | - | 11µM
NNc1nc2ccccc2c(=O)n1Cc1ccccc1 | - | - | - | - | - | -
C[C@H](NC(=O)c1nc[nH]c1C(=O)N1CCNCC1)C(=O)OC(C)(C)C | - | - | . | -65 | - | -
COc1ccc(-c2csc(NC(=O)c3c(OC)cccc3OC)n2)cc1 | ? | - | - | - | - | ?
CCOc1ccc(-c2ncncc2-c2ccccc2OC)c(O)c1 | - | - | - | - | - | -
Cc1nnc(NC(=O)CSc2ccc([N+](=O)[O-])cn2)s1 | - | - | - | - | - | -
CC1(C(=O)Nc2cccc(C#N)c2)CCN1C(=O)Cc1ccc(-c2ccccc2)cc1 (stereo not given) | - | 25µM | . | -61 | - | .
COc1ccc(C2=Nc3ccccc3N(C(=O)c3ccc(C)cc3)C2C(=O)Nc2c(C)cccc2C)cc1 (stereo not given) | - | - | . | - | - | .
NNc1nc(-c2ccccc2)cc(-c2ccccc2O)n1 | . | - | - | - | . | ?
Cc1c(C(=O)O)c(O)cc2c1C(=O)c1c(O)c([C@H]3O[C@H](CO)[C@@H](O)[C@H](O)[C@H]3O)c(O)c(O)c1C2=O | - | . | 18µM | . | - | .
Cc1cccc(NS(=O)(=O)c2ccc3c(c2)CCN3C(=O)C2CCC2)c1 | - | - | . | -66 | - | .
Cc1ccc(-c2nn(-c3ccccc3)cc2C(=O)O)o1 | . | . | - | . | . | .
CCCCOc1ccc(C(=O)NCC(=O)N2CCN(Cc3ccc4c(c3)OCO4)CC2)cc1 | - | - | . | -68.4 | - | ?
COC(=O)c1ccc2nc(Nc3nc4c(F)cc(F)cc4s3)sc2c1 | - | 0.25µM | - | -70 | - | -
CC1CCN(S(=O)(=O)c2ccc3c(c2)N(CC(=O)Nc2ccc(F)c(Cl)c2)C(=O)CO3)CC1 | - | - | . | - | - | .
COc1cc(C#Cc2c(-c3cncn3C)n(C)c3ccc(-c4ccc(CN5CCOCC5)cc4)cc23)cc(OC)c1 | - | - | . | - | ? | 11µM
CCOc1ccc(-n2c(=O)[nH]cc(C(=O)N3CCc4ccccc43)c2=O)cc1 | ? | - | - | - | 2.8µM | -
COc1cc(-c2cc(-c3ccc(O)cc3)nc(N)c2C#N)ccc1O | - | - | - | -70 | ? | ?
Cn1cnc([N+](=O)[O-])c1Sc1ncnc2nc[nH]c12 | - | ? | - | - | -[7.34 µM] | -
CCOC(=O)[C@]12Cc3cc(C)ccc3[C@H]1N(C1CCCCC1)C(=O)c1cc(OC)ccc12 | ? | 3.55µM | . | -103.5 | ? | .
COc1ccc2[nH]c3c(c2c1)CCN1C(=O)C(CC(=O)NCc2ccco2)C[C@H](C(=O)N2CCCCC2)[C@@]31CCc1ccccc1 (stereo not given in full) | ? | - | . | - | ? | 0.56µM
CCOC(=O)c1sc(NC(C)=O)cc1C | - | - | - | - | - | -
CS(=O)(=O)Nc1ccc(N2CCN(c3ccc(C(F)(F)F)cn3)CC2)nc1 | - | ? | - | ? | - | 11.2µM
CCOc1ccc(OCCSc2nc(-c3ccccc3)cc(=O)[nH]2)cc1 | - | - | - | -104 | - | -
SMILES | Vaccinia mCherry | FMDV antiviral | FBPA Giardia inh | HCMV inh | VACV Venus inh | HCV inhibitor
COc1ccc(CN2C[C@H](COCc3ccccc3)Oc3cccc(N4CCCC4)c3S2(=O)=O)cc1 | . | . | . | - | . | .
Cc1ccc(-n2cccc2C(=S)N=P(N(C)C)(N(C)C)N(C)C)cc1 | ? | ? | - | -79.5 | - | ?
CC(=O)Nc1ccc(S(=O)(=O)NCCOc2ccc(Cl)cc2C)cc1 | - | - | - | -73.5 | - | -
CC(C)C(=O)N1CCC1(C)C(=O)NCc1ccc(F)cc1Cl (stereo not given) | - | - | . | - | - | .
COc1cccc(CNC(=O)C2CCCCN2S(=O)(=O)c2ccc(F)cc2)c1 (stereo not given) | - | - | . | - | - | .
COc1ccc(C2C3=C(COC3=O)Oc3cc4c(cc32)OCO4)cc1OC (stereo not given) | ? | - | . | - | ? | -
Cc1nn(-c2ccccc2)c(C)c1C(=O)OCc1ccc(C#N)cc1 | . | - | - | - | . | 12.6µM
